This note sets out measurements from PubChem BioAssay AID1347426 (Functional Genomics Laboratory (NCATS/FGL), 2020).

Screen size: about 31,000 sequences; about 1,400 (4.5%) were called active. This is one part of a sample in which actives are shown more often than they occur.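 How the source made its calls: active means median seed-adjusted z-score above 1 or below -1; inactive means the rest.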

The test is described as follows: Novel Modifiers of Survival Motor Neuron (SMN) Protein: Gene Identification via Genome-wide siRNA Screen.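 Further: luminescence tracks full-length SMN protein made from the SMN2 reporter.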 The following applies: HEK293T SMN2-luciferase reporter, siRNA knockdown, 72 h; actives lie on both sides. In a few lines: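 Luciferase signal, proportional to full-length SMN made from an SMN2 cDNA reporter in stable HEK293T cells, was read 72 h after siRNA reverse transfection. Values were expressed as MAD scores after non-targeting-control normalization and log10 conversion; seed analysis flagged off-targets.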
Background: A reporter such as luciferase makes a cellular process visible.
With “CCUCUAGAAGGAUCUAAUATT against MMP19”, the median seed-adjusted z-score is 0.43 (inactive). In the case of CCAUCUCUUUGGUAGUACUTT against TBC1D23, the median seed-adjusted z-score was 0.0932 (inactive). Take CCAUAACAUUCACAAGUGUTT against TRPS1: the median seed-adjusted z-score was -0.125 (inactive).

As for GGCAACAACUGGAUCUGAATT against PIGZ, the median seed-adjusted z-score was 0.74 (inactive). With GCAAGUGGUUUGUCAGUAATT against B3GALT5 the figure was 0.144 (inactive); with GAAUGAGGCAUAUCAAGCATT against TUBD1, -0.00491 (inactive). With GAACUUUGAUGACGAGUGATT against RAD23A the figure was -1.13 (active); with GAGUUAUACGAUCCAUGUATT against TXNL4A, -0.42 (inactive).

Take CGCAGAAGAUGUACCAGUUTT against CDH22: the median seed-adjusted z-score was -0.57 (inactive). Then GACGAAUCACUGCAGUUUATT against GOSR2, with -1.25 (active); and AGCACGAAGGCAAACCCUATT against CRIP1, with -0.622 (inactive).

Consider GGCUCAUUUUCGCCCUGUATT against CHP2, for which the median seed-adjusted z-score is 0.364 (inactive). Then GGAAGUGCCCAGUGACUUATT against SLPI, with 0.274 (inactive). With GCAUGUUAUCGAAGGGUUUTT against PHC2, the median seed-adjusted z-score was 0.177 (inactive).

CAGAGAACCCAUUACAUCATT against HADH: the median seed-adjusted z-score is 1.11 (active). In the case of CAGACAAGCUGAUCCGCAUTT against TGM5, the median seed-adjusted z-score is 0.0181 (inactive).

On to GGCUAAUCGUGAACCGGAATT against DOCK8, for which the median seed-adjusted z-score is 0.243 (inactive).

In the case of CAAGAGCAGUUUAAUAGCATT against BAT3, the median seed-adjusted z-score is 0.567 (inactive). Turning to CUCACAUAAUCAUAAUAGATT against ZNF41, the median seed-adjusted z-score was 0.342 (inactive). Then CAUCCGACAUUGAAGUUGATT against B2M, with -0.367 (inactive); and CCACAGAGGCUAUGCUAAATT against ACE, with 0.0874 (inactive). Take GGAUUGAAAACAAACUCUATT against RET: the median seed-adjusted z-score was -0.931 (inactive). With CAGACUCCCUCAUCACCAATT against ALAS1 the figure was -1.15 (active); with CAAUCUCCGCAAAAAUGGATT against PCMT1, 0.139 (inactive). Consider GCCUGCAAGUGAAGCGGAATT against PRMT1, for which the median seed-adjusted z-score is -0.596 (inactive). With CAACUUCUAUAGUCGAAUATT against TXNDC3, the median seed-adjusted z-score is -0.649 (inactive). With AAGCAUAAUUUGUACAGCUTT against NMNAT1, the median seed-adjusted z-score is 0.22 (inactive).

GGGCCUACUUUACAUCACATT against TXNDC14: the median seed-adjusted z-score was -2.39 (active). With CCAUUAUGAUCGUAAGGCATT against GCNT4 the figure was -0.0629 (inactive); with GCAGAACUGCUGCUACAGATT against ANKZF1, 0.176 (inactive); with CAACGAUCCCUGUACCAGUTT against GABBR2, -0.038 (inactive). On to GAGCUGACUUUCUGACCAATT against RAB7A, for which the median seed-adjusted z-score was 0.169 (inactive). Then UCAUCUACCUGAUGCGUAUTT against TAF6, with -1.36 (active); and CAUCUUAUCUACAUCUUAUTT against KCNK18, with 0.115 (inactive).

For CGACUACUACUACCCUGAUTT against CCR8, the median seed-adjusted z-score was -0.206 (inactive). Then GGGUAGGUGAUAUCCAUAUTT against ZBTB5, with 0.314 (inactive).

Turning to CCAACGAGCGAGCAGCUUATT against BARX1, the median seed-adjusted z-score is 1.63 (active). Then CGGUUGAACUUCGAAAUAUTT against NF1, with -0.36 (inactive); and CUCUAGUCGCGUCAAGUUUTT against NISCH, with -0.0757 (inactive). With GCACGACUGUUACUGGACUTT against POLRMT the figure was 0.0812 (inactive). With ACACGUUGGAAGUAGCUGATT against OTUD4 the figure was 0.167 (inactive); with CCUCGAUUGUCUUCCGGAATT against UBA7, 2.41 (active); with CCGUGGUUACAGAAACGUATT against ABHD3, -0.126 (inactive). Turning to GGCCCAAGAUCUUCCCUAATT against GPR179, the median seed-adjusted z-score is -0.513 (inactive). Then GGCUCAAUGUGGACUACAATT against HS3ST1, with 1.21 (active).

Take ACUUAGCACUUUAUAUUUATT against DUSP2: the median seed-adjusted z-score was 0.576 (inactive). With GGAUCUGACAGACAAUGAUTT against ABCC3 the figure was -0.549 (inactive); with GAAAUUGAUAAGCAAAGUATT against TRO, 2.04 (active); with GAGCUGACUUCGGAACUAATT against LCN2, 0.123 (inactive).

For GAUGGAAGAUGGAACGGUUTT against CDC42BPA, the median seed-adjusted z-score was 0.257 (inactive).

With GACUGAAUGAUAUGAAAGATT against RHOQ, the median seed-adjusted z-score was -0.328 (inactive).

As for CUACGUCUCGGGUCCAGAUTT against HOXA11, the median seed-adjusted z-score is -0.222 (inactive). On to GACUCCUACAUGUCCAUUATT against DNM3, for which the median seed-adjusted z-score was 0 (inactive). For the sequence GAAGCAAUCUGGGAAGAGATT against MOCS3, the median seed-adjusted z-score was -0.496 (inactive). With AGUAAUAGUUCAAACCUUUTT against ZNF664 the figure was 1.08 (active); with GCACUGCGACUGUACUCUATT against LRRC3B, 0 (inactive). Then AGCUAACAGCGGCUCAAGATT against NR1H2, with 0.069 (inactive); and CCUACGUUACUUUCCCUCATT against FOXD4L6, with -0.137 (inactive).

For GAUUUAUGCUAGCUCUAAATT against CFL2, the median seed-adjusted z-score was -0.148 (inactive). With GGCCUUCGGCUAAAAGAGATT against KIF22 the figure was 0.283 (inactive); with CCUGAUUACUAUAAGAUCATT against BRD4, 1.13 (active); with GCUUUACAGAAAGCCGUGATT against STRADB, 0.21 (inactive). In the case of AGGUCAAUGUGACUUUCCATT against KCNJ10, the median seed-adjusted z-score was -0.0371 (inactive). Then CACUCACUGUUCCUAUCAATT against STAMBPL1, with 0.13 (inactive); and GGCACGUUCUGAUCCAGAUTT against ACADM, with 0.127 (inactive).

With GCAAAUCUAUUUUCGGAAATT against AGTPBP1, the median seed-adjusted z-score was -0.201 (inactive). With CCUUUACUACGUGUGCACATT against POLR2I the figure was -3.27 (active); with CCAUGACAAUCAACGAGGATT against AMY2A, -0.266 (inactive). Take GAAGUUUACUUAUCUGGGUTT against PRKAB1: the median seed-adjusted z-score is 0.536 (inactive).

For the sequence AGAAAGCUUUGGGCAAAUATT against EEF1B2, the median seed-adjusted z-score is 0.388 (inactive). With GCUGGUACAUGACAUCCGATT against GGT7, the median seed-adjusted z-score was 0.135 (inactive). With GGGUUGUUUCAAUCUAACATT against HDAC2 the figure was -1.27 (active); with CCUUCAAGGUCAACGUGUATT against KCNH3, -0.509 (inactive). Then GACCAUACCCAGUACCGAUTT against MYH15, with -0.939 (inactive); and GAACAACACGACCAACAGATT against PRKD2, with 0.00493 (inactive); and GUCCUUUAACUGAAGCUUUTT against NDUFB9, with -0.982 (inactive).

Regarding GGGUUCCAGUAACCAGUGATT against RPP21, the median seed-adjusted z-score was -1.09 (active). For the sequence CCGAAUGAGUUUGAACAUATT against ZNF48, the median seed-adjusted z-score is -0.116 (inactive).

On to GGCUGUUGGUAACCUGAGATT against TF, for which the median seed-adjusted z-score is 0.192 (inactive). GAUUGCAGCCAAUCCCUUUTT against TBX6: the median seed-adjusted z-score is 0.144 (inactive).

Consider CCAUCCCACUGGUCACAUUTT against SLC7A8, for which the median seed-adjusted z-score was -0.134 (inactive). For CGUCAAAAGAGCCCAUAAATT against ENPP5, the median seed-adjusted z-score is -0.0499 (inactive). Turning to GGAAUUCCAGUAACGAUGATT against RNF149, the median seed-adjusted z-score is -0.17 (inactive). With GAAAGACUUGUUUAUAUUATT against ADRB1 the figure was 1.06 (active); with CAGUGUGGCUGACAACUUATT against SERTAD1, 0.376 (inactive); with GAAACAUCCGUGAAAGAGATT against RABL4, -0.154 (inactive). Regarding CCACCCUAGUUAGACAUCATT against ZNF419, the median seed-adjusted z-score is 0.0405 (inactive).

For the sequence AAUCGCUCAUGGUUUUUAATT against LRFN3, the median seed-adjusted z-score is 0.483 (inactive).

In the case of GGUUAAAAGUCGGUCCCAATT against SGCG, the median seed-adjusted z-score was 0.886 (inactive). CUGCAGAUCUUGUGACAGATT against IMPA2: the median seed-adjusted z-score is 0.0513 (inactive). Then GCCGGUAUGUGAAGGAGAATT against CLK3, with -1.11 (active); and GGUUCAUGACAGACAAGAATT against SHMT1, with 0.179 (inactive); and GGACGAGAGAUGUACAUUATT against CNGA1, with -1.08 (active). Take GAGUAUUCUGAGUACAUGATT against ZFP42: the median seed-adjusted z-score was -0.537 (inactive). With GGGAAAAAGUUCUUGCGUATT against USP12 the figure was 0.121 (inactive). Regarding CCAGGUUUAUGUAGAAGUUTT against NMI, the median seed-adjusted z-score was 0.982 (inactive).

For CGGGUACAAGGAUUGGUUUTT against ROM1, the median seed-adjusted z-score is 0.41 (inactive).

Regarding GGACCAAGAGGAUUGAGUATT against CLSTN2, the median seed-adjusted z-score was 0 (inactive).

Consider GGAUCACCAACAAUCGCAATT against PDE6A, for which the median seed-adjusted z-score is 1.25 (active). On to GUGCGAUUCUGGAUGACAATT against EVI1, for which the median seed-adjusted z-score is 0 (inactive). As for GCAUGUACGACCAAUGUAATT against NR3C1, the median seed-adjusted z-score was -0.47 (inactive). GAUCAGGACUUUAUGUUCATT against ZNF225: the median seed-adjusted z-score is 0.0761 (inactive). With AGGCAUAUCUUGAAGAACATT against CIP29 the figure was -1.18 (active); with GAAUAACUGCUGCUUGUAATT against TTRAP, -0.33 (inactive); with GCAUAUUCCAAACUAGUGATT against STARD6, 0.0605 (inactive). Then GCUUUUAUCCUAGACAUCATT against PAQR8, with 0 (inactive).

For the sequence CAUCGUCCAUGACAAGUCATT against GTF2IRD1, the median seed-adjusted z-score is -0.282 (inactive). For AGAGUGACCUGAUUGAGCATT against CSNK2B, the median seed-adjusted z-score was -1.62 (active).
